Whole data set: some 25,000 sequences, median “ln(normalized median fluorescence intensity)” near 9.3, cut for the highest 2% near 10. The sample holds the highest values, similar sequences and a random draw of the others, so the mix is not that of the screen.
tested on: PF3D7_0420300 AP2 domain 1 (GST-tagged); assay: gcPBM binding intensity (ln(normalized median fluorescence intensity)); higher = stronger DNA binding
In short: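 The binding buffer was 1× PBS containing 1% milk, 0.2 mg/ml BSA, 0.5% salmon testes DNA and 0.03% Triton X-100. In it, GST-tagged P. falciparum DNA-binding domains expressed in E. coli were applied for 1 h to an Agilent 4 × 180k array of primer-extended double-stranded 36-bp intergenic genomic probes plus negative controls. Binding intensity, read with Alexa488 anti-GST antibody and a 488 nm scan, is the highest Masliner-normalised natural-log median intensity across replicate spots of either probe orientation.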

Going from “TCTTATAAACTCTGCACACATAATATATTAAATGAG [CACACA_site1936]” to “TATATTTATTATAATTGTACATAAAATAAACTAAGA [XGTACX_site4318]”, the “gcPBM binding intensity (ln)” value falls from 9.31 to 9.19.

Compared with “TATATATGTAGACGTTGTACTTTTTTGTAAGTTTAA [XGTACX_site5638]”, TGATATTTTTCCATAGTGCAAAATATAGTAATGTAT is lower in “gcPBM binding intensity (ln)” value: 9.13 for the first, 9.11 for the second.

First: AAAAAAAAAAAAAAAACACACATACATACATACATA [CACACA_site6125]
Second: AAAAAACACCCATACACACACACACCGATATATATA [CACACA_site5808]
The “gcPBM binding intensity (ln)” value of the first is lower: 9.61 for the first, 10.2 for the second.

First: AAAAAAAAAAAACACACACACACACCCATACATACA [CACACA_site707]
Second: AAAAAAAAAAAAAACACACACACACCCATACACATA [CACACA_site2860]
The “gcPBM binding intensity (ln)” value of the first is higher: 10.2 for the first, 10.1 for the second.

Compared with “AAAAAACAGACATACACACACACACCCATATATATA [CACACA_site3392]”, “AAAACATACATATATACACACATATATATATATATA [CACACA_site1852]” is lower in “gcPBM binding intensity (ln)” value: 10.2 for the first, 9.57 for the second.

First: AAAAAAAAAAAACACACACACACATACCCATACATA [CACACA_site5575]
Second: CACAGACACCCATACACACACATACCCATATATATA [CACACA_site5023]
The “gcPBM binding intensity (ln)” value of the first is higher: 10.1 for the first, 10 for the second.

Compared with “AAAAAAAAAAAACACACACACACATACACATACATA [CACACA_site2858]”, “AAAAAAAAAAAAAAAACACACATACACCCAGACACA [CACACA_site5807]” is lower in “gcPBM binding intensity (ln)” value: 10.2 for the first, 9.6 for the second.

Going from “TTTTTAATAACACTTTTGAAAAATAAAATAAAATAA [CACACA_negctrl_site821]” to “AAACAAATAAAATTTATTAAAAAGGTCATATTATTA [CACACA_negctrl_site85]”, the “gcPBM binding intensity (ln)” value rises from 8.8 to 9.12.

Going from “AGAAAGGATATTATATGTACATATCTTTGTATTTTT [XGTACX_site5040]” to “GTATACATGCAAATTTTTATTTACAACCCCAAAAAG [XGTACX_negctrl_site255]”, the “gcPBM binding intensity (ln)” value falls from 9.36 to 9.23.

First: GCACAAATATATATATATATATATATATATATATAT [GTGCAC_negctrl_site661]
Second: AAAAAAAAAAAACACACACACACACCCATATACATA [CACACA_site2664]
The “gcPBM binding intensity (ln)” value of the first is lower: 9.06 for the first, 10.3 for the second.

Compared with “AAAAAAAAAAAAAACACACACACACCCATACCCATA [CACACA_site5577]”, “TAAACACCCATACATACACACATACATACACCCATA [CACACA_site5125]” is lower in “gcPBM binding intensity (ln)” value: 10.1 for the first, 9.58 for the second.

Compared with “AAAAAAAAAAAAAACACACACACACCCACATATACA [CACACA_site2663]”, “AAAAAAAAAAAAAACACACATACACGCCCACCCATA [CACACA_site3391]” is higher in “gcPBM binding intensity (ln)” value: 10.1 for the first, 10.2 for the second.

First: TCCTTTTCATCTTGTAGTACGGAAATGTAGCTCCAA [XGTACX_site8563]
Second: CTTTTTTTAATGATAACACACATGTTGTGCATAGAC [CACACA_site3270]
The “gcPBM binding intensity (ln)” value of the first is lower: 9.09 for the first, 9.32 for the second.

First: ATTTATTAAAAGAAATGTACAGAAAATGTTTGGAAT [XGTACX_site7187]
Second: ATTAAATATATTTTGCGTACACAAAAAAATACGTTC [XGTACX_site3862]
The “gcPBM binding intensity (ln)” value of the first is higher: 9.26 for the first, 9.15 for the second.

Compared with “AATGAAAATAAATTAACACACAATTTTAATATTGTT [CACACA_site1306]”, “TCATATATTTATGTATGTACATATATATATAGATTA [XGTACX_site380]” is lower in “gcPBM binding intensity (ln)” value: 9.32 for the first, 9.01 for the second.

Going from “CATATCATTGATTATAGTACACATACCATTTTTTAT [XGTACX_site6572]” to GTAATAAGAATTATAGTGCAATGTAATACATTTATA, the “gcPBM binding intensity (ln)” value falls from 9.45 to 9.23.

Compared with AGGATAAAAGTTATGGTGCATTAACCTATTTAAATA, “ATTACATACACGCGCACACACAAAAAAAAAAAAAAA [CACACA_site1334]” is higher in “gcPBM binding intensity (ln)” value: 9.14 for the first, 9.57 for the second.

Going from “AACACCCATGGACACACACACATATATATATATATA [CACACA_site5809]” to “AAAAAACACGGACACACACACATATACATACATACA [CACACA_site5470]”, the “gcPBM binding intensity (ln)” value rises from 9.92 to 10.1.

Compared with “AGAAAAAAACAACATGCACACGCACCCACAAAAAAA [CACACA_site7908]”, “AACACGCGCAGACACACACACACACCCACATATATA [CACACA_site2205]” is higher in “gcPBM binding intensity (ln)” value: 9.71 for the first, 10.2 for the second.

Compared with “AAAAAACACGCGCACACACACACACGCGCCCACATA [CACACA_site7106]”, “AAAACACGCGGACACACACACACACGCCCACATATA [CACACA_site7105]” is higher in “gcPBM binding intensity (ln)” value: 10.3 for the first, 10.4 for the second.

Compared with “AACACGCGCGGACACACACACACACCCACATATATA [CACACA_site5252]”, “AAAAAAAAAAAAAAAACACACACATATATATATATA [CACACA_site8571]” is lower in “gcPBM binding intensity (ln)” value: 10.4 for the first, 9.51 for the second.

Compared with “ACTTTATATTTTGAACGTACAAAAAAAAAATTATGT [XGTACX_site5588]”, “AATACAATATAGTGAAAAATAATTAAATACAATAAG [XGTACX_negctrl_site161]” is higher in “gcPBM binding intensity (ln)” value: 9.04 for the first, 9.6 for the second.

Compared with “TAGATATATAGACACACACACATTAATACCTATATT [CACACA_site7605]”, “CGCTTTATTTATATATGTACATATATATATATATAC [XGTACX_site5012]” is lower in “gcPBM binding intensity (ln)” value: 10.1 for the first, 9.33 for the second.

Going from “TAATATAACAAAAAAATAAAATAAAATAAAAAATAA [CACACA_negctrl_site109]” to “AAAAGAATTACTTTCACACATATATATCTGTAAATA [CACACA_site5798]”, the “gcPBM binding intensity (ln)” value falls from 9.35 to 9.15.

“TACACGCATGGACACACACACACACCCATATATATA [CACACA_site4522]” and “CACGCGCCCGGACACACACACACACCCATATATATA [CACACA_site5251]” are the same in “gcPBM binding intensity (ln)” value: 10.2 for the first, 10.2 for the second.

Going from “TACACCCATGGACACACACACACGCATAAAAAAAAA [CACACA_site4933]” to “GATATTAAAATATGTAGTACACATATTATATCATAT [XGTACX_site4167]”, the “gcPBM binding intensity (ln)” value falls from 9.93 to 9.18.

First: ATTTAACATATAAAATGTACATATATATATATATTT [XGTACX_site2525]
Second: GTTAATCACCATGTGGTGCATATAAGGGCATATTAT [GTGCAC_site9748]
The “gcPBM binding intensity (ln)” value of the first is higher: 9.25 for the first, 9.22 for the second.

First: TATAGATACATATACACACACACACCCACATATATA [CACACA_site3436]
Second: TATATCTCATAGTATACACACACACCCACCCACATA [CACACA_site8513]
The “gcPBM binding intensity (ln)” value of the first is lower: 10.2 for the first, 10.3 for the second.

Going from “TAATTTATAACACGCGCACACATATATATATAGTAA [CACACA_site121]” to “TATCTCATAGTATACACACACACACGCGCACATATA [CACACA_site6917]”, the “gcPBM binding intensity (ln)” value rises from 9.57 to 10.3.

Compared with “TATCTCATAGTATACACACACACACCCACCCATATA [CACACA_site1739]”, “ATTCTACACCCACATACACACATATATATATATATA [CACACA_site3426]” is lower in “gcPBM binding intensity (ln)” value: 10.4 for the first, 9.84 for the second.

Going from “CATAGATACATACACGCACACACATATATATATATA [CACACA_site13]” to “TATATATATAGACACACACACACATATATATATATA [CACACA_site9366]”, the “gcPBM binding intensity (ln)” value rises from 9.87 to 10.

Going from “TATATATATATATATACACACACACCCATATATATA [CACACA_site8812]” to “TATATATATATATACACACACACACCCATATATATA [CACACA_site2538]”, the “gcPBM binding intensity (ln)” value rises from 9.94 to 10.

Going from “TAAGAAATAAATAGTACACACATAGACACACGCACA [CACACA_site6821]” to “TCTCATAGTAGACACACACACACACGCACATATATA [CACACA_site6916]”, the “gcPBM binding intensity (ln)” value rises from 9.92 to 10.4.

Compared with “AATATATATATACATACATGCATACATATATATATA [TGCATGCA_site784]”, “TTTATCCTTCTTTTGAGTACTCAAAGAGACCTATAA [XGTACX_site8050]” is lower in “gcPBM binding intensity (ln)” value: 9.24 for the first, 8.83 for the second.

Compared with “ATGAATTTATTACATTGTACATTTTTAAAAGGTTAC [XGTACX_site124]”, “TAAAAAAGAACAGAAACACACAAATAAAATAAAATT [CACACA_site1758]” is higher in “gcPBM binding intensity (ln)” value: 9.11 for the first, 10 for the second.

Going from “GGGAGAAATTTATACATACACACATATATATATTAT [CACACA_site4039]” to “AAATATTATACAAAAAAAAAAAAAAAAAAAATATAT [CACACA_negctrl_site52]”, the “gcPBM binding intensity (ln)” value falls from 9.62 to 9.39.

Compared with “AAAGCACCCAGGCACACACACAAAGGAAAAGAAAAA [CACACA_site232]”, “AAAAAAAACAGACACACACACAAATATATAAAAATA [CACACA_site1172]” is higher in “gcPBM binding intensity (ln)” value: 9.83 for the first, 10 for the second.

Going from “CAAATACCCGGACACACACACACAAAAAAAAAAAAA [CACACA_site4441]” to “AAAAAAAAAAAAAATACACACAAATAATAAAAATAA [CACACA_site1431]”, the “gcPBM binding intensity (ln)” value falls from 9.99 to 9.85.

Going from “TTAATACCCGGACACACACACACAAAATAAAATACA [CACACA_site4296]” to “AAAAAAAAAAAAAACACACACATACAGACAAAAATG [CACACA_site83]”, the “gcPBM binding intensity (ln)” value falls from 10.2 to 10.1.

Going from “ATAAATGACAGACACACACACAAAAAAAAAAAACAA [CACACA_site2626]” to “AAAACAGACAAACACACACACACATATATATATATA [CACACA_site3393]”, the “gcPBM binding intensity (ln)” value falls from 10.2 to 10.

First: TTAATACCCAGACACACACACACAAAATAAAATACA [CACACA_site7968]
Second: AAAAAAAACAGACACACACACAAATACATACACAAA [CACACA_site705]
The “gcPBM binding intensity (ln)” value of the first is higher: 10.1 for the first, 10 for the second.

“AAAAAAAACAGACACACACACATACAAAATATATAT [CACACA_site1449]” and “TTAATCCACAGACACACACACACAAAATAAAATACA [CACACA_site244]” are the same in “gcPBM binding intensity (ln)” value: 10.2 for the first, 10.2 for the second.

Going from “GCTTAATACAGAATAACACACAAAATAAATAAATAA [CACACA_site4041]” to “AAATGTACAGGACGCACACACATATTTATATTTATA [CACACA_site7689]”, the “gcPBM binding intensity (ln)” value rises from 9.56 to 9.67.

Compared with “ATACATATATTAGGATGTACGTTTATTTTAGTTATT [XGTACX_site7169]”, “ATTAATATTTAGACTTGTACATATATAATATATGTC [XGTACX_site3766]” is lower in “gcPBM binding intensity (ln)” value: 9.47 for the first, 9.2 for the second.

For “AAATTCTTAACCCAACGTACATATAATAAATTCTTA [XGTACX_site8538]”, the “gcPBM binding intensity (ln)” value was 9.1.

Source: the supplement of paper PMC11417369
